The list is not random: actives were taken first. Their share in the collection is about 5.7%.
DAX1 inh-1: blocks DAX1 repression of SF-1 activated StAR promoter; actives 1.1% (n = 370,000); HEK293T StAR-luciferase reporter, SF-1/DAX-1 repression relief; inhibition, % at 6.8 µM;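 active = inhibition above the mean over all tested compounds plus 3 SD, cut at about 3.6% in these data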;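 also: higher inhibition means more luminescence from relief of DAX-1 repression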
hgDAF-12 ag: agonists of H. glycines DAF-12 nuclear receptor | HEK293 GAL4-hgDAF12 UAS-luciferase reporter, agonist luminescence; normalized to butyrate control | activation, % at 6.8 µM | actives 1.8% (n = 370,000);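 active = activation above a cutoff set at the mean of all screened compounds plus 3 SD, cut at about 10% in these data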
ssDAF12 agonist: activators of S. stercoralis DAF-12 nuclear receptor | HEK293 ssDAF-12/GRIP1 lit1-tk-luc reporter, luminescence; % of 3 µM dafachronic acid response | activation, % at 6.8 µM | actives 1% (n = 370,000) | AID 652126;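 active = activation above the mean over all tested compounds plus 3 SD, cut at about 0.9% in these data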
hcDAF-12 act: H. contortus DAF-12 activation, primary screen. AID 652067. actives 1.4% (n = 370,000). activation, % at 6.8 µM. HEK293 hcDAF-12 lit1-tk-luc reporter, luminescence; 0% DMSO, 100% Δ7-dafachronic acid;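 active = activation above the mean of all tested compounds plus 3 SD, cut at about 5.5% in these data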
AHR act: activates the human aryl hydrocarbon receptor; P35869; actives 2.5% (n = 320,000); AHR-responsive luciferase reporter cells, luminescence; activation, % at 5 µM; in the data active = activation above about 47%
Target sequence (P35869 whole entry, looked up): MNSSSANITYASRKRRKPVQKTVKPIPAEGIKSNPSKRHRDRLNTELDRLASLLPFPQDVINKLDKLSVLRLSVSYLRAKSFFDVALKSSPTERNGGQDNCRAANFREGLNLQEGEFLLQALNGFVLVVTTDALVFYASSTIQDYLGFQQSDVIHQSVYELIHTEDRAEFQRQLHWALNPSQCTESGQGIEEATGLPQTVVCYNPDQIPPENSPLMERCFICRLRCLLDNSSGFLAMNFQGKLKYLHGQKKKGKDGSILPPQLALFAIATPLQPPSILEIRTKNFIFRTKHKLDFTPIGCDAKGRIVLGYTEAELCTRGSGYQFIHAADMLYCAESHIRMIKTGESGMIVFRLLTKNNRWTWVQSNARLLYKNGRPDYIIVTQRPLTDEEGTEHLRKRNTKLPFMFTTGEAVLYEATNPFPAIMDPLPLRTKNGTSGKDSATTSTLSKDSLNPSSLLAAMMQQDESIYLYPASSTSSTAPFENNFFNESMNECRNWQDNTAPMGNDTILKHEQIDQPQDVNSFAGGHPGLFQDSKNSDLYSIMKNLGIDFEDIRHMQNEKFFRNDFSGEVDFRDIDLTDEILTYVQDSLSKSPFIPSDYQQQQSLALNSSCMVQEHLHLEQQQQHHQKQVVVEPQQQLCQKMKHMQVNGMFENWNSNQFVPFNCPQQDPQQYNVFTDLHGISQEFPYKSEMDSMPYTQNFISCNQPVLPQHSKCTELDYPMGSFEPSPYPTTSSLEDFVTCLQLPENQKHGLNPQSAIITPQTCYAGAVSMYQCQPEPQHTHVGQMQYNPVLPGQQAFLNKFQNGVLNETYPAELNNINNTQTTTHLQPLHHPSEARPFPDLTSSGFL
DAX1 inh-2: NR0B1 (DAX1) inhibition; AID 504766; HEK293 Gal4-DAX1 luciferase reporter, luminescence; P51843; inhibition, % at 6.75 µM; actives 0.99% (n = 340,000);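 active = inhibition above the mean over all tested compounds plus 3 SD, cut at about 4.2% in these data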;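 also: inhibition shows as a rise in luminescence from relieved DAX1 repression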
Large screens that a line does not name were inactive; ! = not active in a repeat.

O=C(NN1CCOCC1)c1ccc(Cl)s1	none
O=C(CSc1nnc(-c2ccc(O)cc2)o1)Nc1ccc2c(c1)OCCO2	DAX1 inh-1 3.6
CC(C)c1ccc(N(C(=O)c2ccco2)C(C(=O)NC2CCCC2)c2ccncc2)cc1 (centres undefined)	hgDAF-12 ag 10
Cc1ccccc1OCCCC(=O)NCc1ccco1	DAX1 inh-2 4.4
CCCC1=C(C(=O)OCC)C(c2sccc2C)n2ncnc2N1 (centres undefined)	none
CN1c2ccccc2Oc2nnc(Cl)cc21	none
N/C(=N\c1nc2ccccc2o1)NC(=O)c1ccc(Cl)cc1	AHR act 68
O=C(N=Nc1c(O)n(Cc2ccccc2)c2ccccc12)c1ccc(O)cc1	DAX1 inh-1 3.6, hcDAF-12 act 6.0
O=C(O)CSc1cc(NS(=O)(=O)c2ccc(Br)cc2)c2ccccc2c1O	AHR act 48.8
O=C(O)c1ccc(S(=O)(=O)/N=C2\C=C(Nc3ccccc3F)C(=O)c3ccccc32)cc1	AHR act 69.6
c1ccc2c(c1)oc1c(Nc3ccc4c(c3)OCO4)ncnc12	hgDAF-12 ag 12
COc1ccc(OC)c(NC(=O)c2cccc(NC(=O)c3ccco3)c2)c1	none (no result: AHR act)
O=C(CSc1nnc(-c2ccc3c(c2)OCO3)o1)Nc1ncc(Cl)cc1Cl	AHR act 133
CC(=O)Nc1ccc(-n2nnnc2SCC(=O)Nc2cccc(NC(=O)c3ccco3)c2)cc1	none
CN1c2ccccc2Oc2nnc(N3CCN(Cc4ccccc4)CC3)cc21	hgDAF-12 ag 10
CCN(Cc1ccccc1)S(=O)(=O)c1ccc(C(=O)N(CCCN(C)C)c2nc3cc4c(cc3s2)OCO4)cc1	none
CCc1nnc(NC(=O)Nc2ccccc2OC)s1	none
O=C(N/N=C/C=C/c1ccc2c(c1)OCO2)C(O)c1ccccc1 (centres undefined)	none
CC1CCN(C(=O)c2[nH]cnc2C(=O)N[C@@H](C)c2ccccc2)CC1	none
CCCCn1c(SCC(=O)c2ccc(OCC)cc2)nc2cc(S(N)(=O)=O)ccc21	AHR act 48
CC(=O)Nc1cccc(-c2cc(C)c3cc4c(cc3n2)OCO4)c1	hcDAF-12 act 5.6 (no result: AHR act)
COc1ccc(N2CCN(C(=O)COC(=O)[C@@H](NC(=O)c3c(F)cccc3F)C(C)C)CC2)cc1	none (no result: AHR act)
O=C(O)c1cc(=O)c2cc(Cl)ccc2o1	none
COc1cccc(C(=O)NC(=S)Nc2ccc(N3CCCC3)cc2)c1	none
CC(O)CNc1nc(N)[nH]c(=O)c1N=Nc1ccccc1 (centres undefined)	none (no result: AHR act)
COc1ccc(C(=O)C2CCCN(Cc3cn[nH]c3-c3ccccc3)C2)cc1OC (centres undefined)	none
CC(C)=CCN1CCN(Cc2c[nH]c3ccccc23)CC1CCO (centres undefined)	ssDAF12 agonist 0.9
CC(C)(O)c1[nH]c2cc(F)ccc2c1C(C)(C)O	hcDAF-12 act 5.7
OCCC1CN(C2CCN(c3ccccc3)CC2)CCN1Cc1ccc(F)c(F)c1 (centres undefined)	none
Cc1cc(C(=O)COC(=O)c2ccc(O)cc2)c(C)n1CC1CCCO1 (centres undefined)	none
O=C1C2CCCN2C(c2ccccc2)N1c1ccc(Cl)cc1 (centres undefined)	none
Cc1ccn2cc(-c3ccc(NS(=O)(=O)c4ccccc4)cc3)nc2c1	none
CCc1nc(SCC(=O)Nc2cc(C)on2)n[nH]1	none
Fc1ccc(C2c3[nH]c4ccccc4c3CCN2CCCn2cccn2)cc1 (centres undefined)	none
Cc1cc(C)c(S(=O)(=O)n2ccc3ccccc32)c(C)c1	ssDAF12 agonist 1.7
CC(=O)Nc1ccc(Sc2ncccc2C(=O)Nc2cc(Cl)cc(Cl)c2)cn1	ssDAF12 agonist 1.1
CN1CCc2c(sc(/N=C/c3c[nH]c4ccccc34)c2C(N)=O)C1	hcDAF-12 act 5.9, AHR act 76 (no result: DAX1 inh-2)
COC(=O)N/N=C/c1cn(CCOc2ccccc2OC)c2ccccc12	AHR act 60
O=C(COC(=O)c1c[nH]c(=O)[nH]c1=O)Nc1ccccc1F	none
CCc1nc(SCC(=O)Nc2cc(C)on2)c2c(C)c(C)sc2n1	DAX1 inh-2 5.7
O=C(NCCc1ccc(Cl)cc1)C1CCCN1C(=O)Nc1ccc(F)cc1 (centres undefined)	none
Cc1cc(/C=N/n2c(COc3ccccc3C)nc3ccccc3c2=O)c(O)c([N+](=O)[O-])c1	none
Cc1nc(C)c(NC(=O)N2CCc3ccccc32)cc1NC(=O)N1CCc2ccccc21	AHR act 50
Brc1ccc2ncnc(Nc3cccc4ccccc34)c2c1	AHR act 59
CC(=O)Nc1cncc(-c2ccc(CN(C)C)cc2)n1	none (no result: AHR act, DAX1 inh-2)
O=C(O)/C=C/c1cccc2c1OCCO2	DAX1 inh-2 7.2
N#CC1(NC(=O)COC(=O)c2ccccc2SCC(=O)N2CCCC2)CCCCC1	none
COc1ccccc1OCc1nc(C#N)c(N2CCCC2)o1	AHR act 64.5
COCCNC(=O)CN(Cc1ccc(OC)cc1)C(=O)CCC(=O)Nc1nccs1	none
CC(/C=N/NC(=O)CSc1nc2ccccc2n1C)=C\c1ccco1	hcDAF-12 act 6.0
CC(C)(C)CC(=O)NC(=S)Nc1ccccc1[N+](=O)[O-]	none
CNC(=S)N/N=C/c1ccc(C(C)C)cc1	none
CC(C)N(Cc1nc(-c2ccc3c(c2)OCO3)no1)Cc1nccn1C	AHR act 61
O=C(NCCCN1CCOCC1)/C(=C/c1cccnc1)NC(=O)c1ccccc1	none
CC(=O)NC(=S)Nc1ccccc1F	DAX1 inh-2 6.3
O=C(NCc1nc2ccccc2[nH]1)c1ccco1	none
CCCCNc1ncnc2[nH]ncc12	none (no result: AHR act)
COc1ccc(C(=O)NC(=S)Nc2cccnc2)cc1[N+](=O)[O-]	AHR act 59
Cc1ccc(C(=O)NCC(=O)NCC(c2ccco2)N2CCCCC2)cc1C (centres undefined)	none (no result: AHR act)
CCC1CCC/C1=N\NC(=O)c1ccccc1C (centres undefined)	DAX1 inh-2 5.3
N/C(=N\OC(=O)COc1ccccc1)c1ccccn1	hgDAF-12 ag 11.1
Oc1[nH]c2c(Cl)cc(Cl)cc2c1N=NC(=S)NCC1CCCO1 (centres undefined)	AHR act 51
Cc1occc1C(=O)Nc1cc(C(F)(F)F)ccc1Cl	DAX1 inh-2 4.6
CC(=O)c1ccc(NC(=O)Nc2cccc3ccccc23)cc1	DAX1 inh-1 3.7 (no result: AHR act)
Cc1cccc(C(=O)Nc2ccccc2C(=O)Nc2ccc(C(=O)O)cc2)c1	DAX1 inh-2 6.6
COc1ccc(NC(=O)c2ccc(NCCN3C(=O)CCC3=O)c([N+](=O)[O-])c2)cc1	none
COc1cc(C)c(COc2ncnc3ccccc23)cc1OC	none
COc1ccc(/C=N/NC(=O)c2cccs2)c2ccccc12	hgDAF-12 ag 11, AHR act 53

Screens: PubChem, The Scripps Research Institute Molecular Screening Center
